Laboratory results published in PubChem BioAssay (NCATS).
Results filed as inconclusive are left out. The source made the active and inactive calls. The call rests on the fitted dose curve; in most records, active means well fitted curve in the direction sought with a large enough effect; inconclusive means small, poorly fitted or top-dose-only effect, or another doubt; inactive means no such curve, though single readings can be large; an effect the other way counts as inactive or inconclusive.

Experiments:
[1] = Quantitative High-Throughput drug screen in 47 multiple myeloma cell lines against the NCATS MIPE library collection: KMS12BM_JCRB cell viability assay (AID 1918971); further: nearly all actives have a fitted effect of over 35% in size; further: potency means the concentration at half of the fitted maximal effect
Method in brief: (§1)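 Luminescent ATP measurement with CellTiter-Glo gives viability, scaled between DMSO-only wells (100%) and media-only wells (0%). Cells, 500 per well, faced library compounds for 48 hours at 37C.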

[2] = Quantitative High-Throughput drug screen in 47 multiple myeloma cell lines against the NCATS MIPE library collection: KMS12PE_JCRB cell viability assay (AID 1918972); further: nearly all actives have a fitted effect of over 30% in size; further: potency means the concentration at half of the fitted maximal effect
Method in brief: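 Steps: seed 500 cells per well; pin-transfer MIPE 4.0 library; incubate 48 h at 37C, 5% CO2, humidified; add CellTiter-Glo, 5 min room temperature; read luminescence.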

[3] = Quantitative High-Throughput drug screen in 47 multiple myeloma cell lines against the NCATS MIPE library collection: MM1S_ATCC cell viability assay (AID 1918980); further: nearly all actives have a fitted effect of over 45% in size; further: potency means the concentration at half of the fitted maximal effect
Method in brief: (§2)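 Inhibition of viability over 48 h was scored by ATP content (CellTiter-Glo) in 500-cell wells. Zero and full viability were defined by media-only and DMSO-only wells.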

[4] = Quantitative High-Throughput drug screen in 47 multiple myeloma cell lines against the NCATS MIPE library collection: NCIH929_DSMZ cell viability assay (AID 1918978); further: nearly all actives have a fitted effect of over 35% in size; further: potency means the concentration at half of the fitted maximal effect
Method in brief: as §2

[5] = Quantitative High-Throughput drug screen in 47 multiple myeloma cell lines against the NCATS MIPE library collection: MOLP8_DSMZ cell viability assay (AID 1918977); further: nearly all actives have a fitted effect of over 45% in size; further: potency means the concentration at half of the fitted maximal effect
Method in brief: as §2

[6] = Quantitative High-Throughput drug screen in 47 multiple myeloma cell lines against the NCATS MIPE library collection: OCIMY1_PLB cell viability assay (AID 1918979); further: nearly all actives have a fitted effect of over 35% in size; further: potency means the concentration at half of the fitted maximal effect
Method in brief: as §2

[7] = Quantitative High-Throughput drug screen in 47 multiple myeloma cell lines against the NCATS MIPE library collection: KMS20_JCRB cell viability assay (AID 1918973); further: nearly all actives have a fitted effect of over 45% in size; further: potency means the concentration at half of the fitted maximal effect
Method in brief: (§3)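 Inhibition of cell viability is measured here. Each line was plated at 500 cells per well, treated with MIPE 4.0 drugs, kept 48 hours at 37C, then assayed for ATP content by CellTiter-Glo luminescence.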

[8] = Quantitative High-Throughput drug screen in 47 multiple myeloma cell lines against the NCATS MIPE library collection: MMM1_PLB cell viability assay (AID 1918976); further: potency means the concentration at half of the fitted maximal effect; nearly all actives have a fitted effect of over 35% in size
Method in brief: as §2

[9] = Quantitative High-Throughput drug screen in 47 multiple myeloma cell lines against the NCATS MIPE library collection: KMS26_JCRB cell viability assay (AID 1918975); further: nearly all actives have a fitted effect of over 45% in size; further: potency means the concentration at half of the fitted maximal effect
Method in brief: as §1

[10] = Quantitative High-Throughput drug screen in 47 multiple myeloma cell lines against the NCATS MIPE library collection: KMS21BM_JCRB cell viability assay (AID 1918974); conditions: ATP luminescence, 48 h; viability: at 45.8 µM (top of the series)
Method in brief: as §3

Measured: Potency

CCc1nc(-c2cccc(C)c2)c(-c2ccnc(NC(=O)c3ccccc3)c2)s1
active: [1] 23.5 µM | [2] 6.62 µM | [3] 20.9 µM

CC(Cc1ccc(O)c(O)c1)(NN)C(=O)O (stereo not drawn)
active: [1] 26.4 µM
inactive: [2] | [4]

C=C1C[C@@]2(O)O[C@@]3(C[C@H]2C(C)C)[C@H](C)CC[C@H]13
inactive: [1] | [2] | [5] | [6]
active: [3] 1.48 µM

CCCCCCCCCCCC(CC1OC(=O)C1CCCCCC)OC(=O)C(CC(C)C)NC=O (stereo not drawn)
inactive: [4] | [6] | [3]
active: [1] 20.9 µM | [7] 0.0042 µM | [8] 20.9 µM

C[C@@H]1CC[C@@]2(OC1)OC1CC3C4CC=C5CC(O)CCC5(C)C4CCC3(C)C1[C@@H]2C (stereo partly drawn)
inactive: [1] | [2] | [5] | [4] | [6] | [3]

O=C(O)C(=O)Nc1cccc(C2=NN=N[N]2)c1
inactive: [1] | [2] | [5] | [4]

C=C1C(=O)O[C@H]2[C@@H]1CCC(C)=CCC[C@@]1(C)O[C@@H]21
active: [1] 8.33 µM | [7] 1.66 µM | [9] 3.72 µM | [4] 2.96 µM | [6] 5.26 µM | [3] 5.9 µM

CC(C)[C@H](CO)Nc1nc(Nc2cccc(Cl)c2)c2ncn(C(C)C)c2n1
active: [1] 20.9 µM | [7] 20.9 µM | [9] 23.5 µM | [5] 18.7 µM | [4] 18.7 µM | [6] 23.5 µM | [3] 5.9 µM

CCCNS(=O)(=O)Nc1ncnc(OCCOc2ncc(Br)cn2)c1-c1ccc(Br)cc1
inactive: [1] | [2] | [5] | [4] | [6]

CCOc1cc2c(c(F)c1OCC)C(=N)N(CC(=O)c1cc(N3CCOCC3)c(OC)c(C(C)(C)C)c1)C2
active: [1] 18.7 µM | [7] 9.35 µM | [9] 18.7 µM | [8] 10.5 µM | [4] 14.8 µM | [6] 20.9 µM | [3] 14.8 µM

C[C@]12C=CC(=O)N[C@@H]1CC[C@H]1[C@H]3CC[C@@H](C(=O)Nc4cc(C(F)(F)F)ccc4C(F)(F)F)[C@@]3(C)CC[C@@H]12
inactive: [2] | [6]
active: [1] 20.9 µM

CC(=O)ON=C1C(c2c(O)[nH]c3cc(Br)ccc23)=Nc2ccccc21
active: [1] 14.8 µM | [2] 1.48 µM | [8] 20.9 µM | [5] 13.2 µM | [6] 26.4 µM

C[C@H]1COc2c(N3CCN(C)CC3)c(F)cc3c(=O)c(C(=O)O)cn1c23
inactive: [1] | [7] | [9] | [4] | [6] | [3]

CC1(C)[C@H](O[C@H]2O[C@H](C(=O)O)[C@@H](O)[C@H](O)[C@H]2O[C@@H]2O[C@H](C(=O)O)[C@@H](O)[C@H](O)[C@H]2O)CC[C@@]2(C)[C@H]1CC[C@]1(C)[C@H]2C(=O)C=C2[C@H]3C[C@@](C)(C(=O)O)CC[C@]3(C)CC[C@]21C
inactive: [1] | [2] | [9] | [4] | [6]

Cc1cnc(Nc2ccc(CN3CCOCC3)cc2)nc1Nc1cccc(S(=O)(=O)NC(C)(C)C)c1
active: [1] 3.32 µM | [7] 2.64 µM | [9] 13.2 µM | [8] 10.5 µM | [5] 2.09 µM | [4] 1.66 µM

N#Cc1ccc(COC[C@H]2O[C@@H](n3c(NCc4ccc(Cl)c(Cl)c4)nc4c(N)ncnc43)[C@@H](O)[C@@H]2O)cc1
active: [1] 5.9 µM | [2] 3.72 µM | [9] 2.35 µM | [4] 20.9 µM | [3] 18.7 µM

O=C(C=CC=Cc1ccc2c(c1)OCO2)N1CCCCC1
inactive: [1] | [5] | [6]
active: [2] 16.6 µM

C[C@@H](NCc1cc2ccccc2[nH]1)c1cccc2ccccc12
inactive: [1] | [7] | [5] | [4]

COc1cc(N2CCC(C(N)=O)CC2)ccc1Nc1nc(N)c(Cl)c(Nc2ccccc2S(=O)(=O)C(C)C)n1
active: [1] 2.64 µM | [9] 1.87 µM | [8] 0.209 µM | [4] 0.0935 µM | [3] 0.743 µM

C[C@](Cc1c[nH]c2ccccc12)(NC(=O)OC1C2CC3CC(C2)CC1C3)C(=O)NC[C@H](NC(=O)CCC(=O)O)c1ccccc1 (stereo partly drawn)
inactive: [1] | [10] | [9] | [5] | [6]

CC(=O)O[C@@]12CO[C@H]1C[C@H](O)[C@@]1(C)C(=O)[C@H](O)C3=C(C)[C@@H](OC(=O)C(O)[C@@H](NC(=O)OC(C)(C)C)c4ccccc4)C[C@@](O)([C@@H](OC(=O)c4ccccc4)[C@@H]21)C3(C)C (stereo partly drawn)
inactive: [1] | [5] | [4] | [6] | [3]

Cc1ccccc1C(=O)Nc1ccc(C(=O)N2CCCC(O)c3cc(Cl)ccc32)c(C)c1 (stereo not drawn)
inactive: [1] | [5] | [6]

COc1ccc2cc([S+]([O-])Cc3ncc(C)c(OC)c3C)nc2c1
inactive: [1] | [4] | [6] | [3]

Cc1coc2c1C(=O)C(=O)c1c-2ccc2c(C)cccc12
active: [1] 13.2 µM | [9] 6.62 µM | [5] 9.35 µM

CCc1cc(C(C)=NOCc2ccc(C3CCCCC3)c(C(F)(F)F)c2)ccc1CN1CC(C(=O)O)C1
active: [1] 18.7 µM
inactive: [5] | [6]
